Reference: PubChem BioAssay AID651640 (Broad Institute, 2012)
The campaign covered roughly 350,000 compounds. About 6,000 (1.7%) were called active. Inconclusive results (about 5%) are left out. Rule as the data show it: active = CPE inhibition above about 20% (passing the limit was not always enough); inconclusive = no clear call, values can overlap the other calls; tested in BHK-21 cells. Many of the other results were omitted from the sample, so actives are more common in it than they were.

assay: inhibitors of DENV2 cytopathic effect, primary screen, cell-based, plate reader, single concentration (AID 651640); settings: DENV2-infected cells, cytopathic effect rescue, at 9.99 µM, hits give high values;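 also: 0% = median of neutral control wells and 100% = median of positive control wells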

Structure (SMILES)	CPE inhibition
CC1(C)CN(Cc2cccnc2)C(=O)[C@H]1CC(=O)Nc1ccc(Br)cc1	30.1% (active)
COc1ccc(CN(C)C[C@@H]2Oc3ccc(NC(=O)Nc4ccc(OC)cc4)cc3C(=O)N([C@H](C)CO)C[C@H]2C)cc1	-3.17% (inactive)
C[C@@H]1CN([C@@H](C)CO)S(=O)(=O)c2ccc(Br)cc2O[C@H]1CN(C)S(=O)(=O)c1ccccc1	-1.43% (inactive)
O=C1O[C@@H](c2ccccc2)[C@@H](c2ccccc2)N2[C@@H](c3ccccc3OCCO)[C@]3(C(=O)Nc4ccc(C#CC5(O)CCCCCC5)cc43)[C@@H](C(=O)N3CCCCCCC3)[C@H]12	-1.79% (inactive)
Cc1noc(C)c1NC(=O)N(C)C[C@@H]1OCCCC[C@H](C)Oc2ccc(NC(=O)c3ccccc3)cc2C(=O)N([C@@H](C)CO)C[C@@H]1C	16.5% (inactive)
O=S(=O)(Nc1ncnc2sccc12)c1cccc(F)c1	-1.13% (inactive)
CC(C)c1cn(CC[C@@H]2CC[C@@H](NC(=O)C3CCC3)[C@@H](CO)O2)nn1	-3.48% (inactive)
Cc1ccc(S(=O)(=O)Nc2ccc3c(c2)C(=O)N([C@H](C)CO)C[C@H](C)[C@@H](CN(C)S(=O)(=O)c2cn(C)cn2)OCCCC[C@H](C)O3)cc1	39.2% (active)
COc1ccc(NC(=O)N2C[C@H](O)COC[C@H]3O[C@@H](CC(=O)NC4Cc5ccccc5C4)CC[C@@H]32)cc1	-9.25% (inactive)
O=S(=O)(c1ccccc1F)N1[C@@H]2CNC[C@H]1C2c1ccc(-c2cncnc2)cc1 (stereo partly specified)	-1.33% (inactive)
CC(=O)Nc1cccc(-c2ccnc3c2CC(C)(C(=O)NCc2ccco2)O3)c1 (stereo unspecified)	32.1% (active)
COc1ccc(CN(C)C[C@@H]2Oc3ccc(NC(=O)Nc4ccc(F)cc4)cc3CC(=O)N([C@@H](C)CO)C[C@H]2C)cc1	2.99% (inactive)
COc1ccc(CC(=O)Nc2nc(-c3ccc(F)c(F)c3)cs2)cc1OC	-4.33% (inactive)
O=C(Nc1ccccc1)N[C@@H]1CC[C@H](CCNS(=O)(=O)c2ccccc2F)O[C@@H]1CO	-0.044% (inactive)
COc1ccc2c3c(n(C)c2c1)[C@@H](CO)N(C(=O)c1cccnc1)CC31CCN(C(=O)c2cccnc2)CC1	-1.97% (inactive)
C/C=C(\C)C(=O)NCCN1C2=NC[C@H](Cc3ccc(O)cc3)N2C[C@@H]1Cc1ccc(OC)cc1	77.3% (active)
O=C(NC1Cc2ccccc2C1)[C@H]1[C@H](CO)[C@H]2Cn3c(ccc(C4=CCCCC4)c3=O)[C@H]2N1CC1CC1	39.5% (active)
C[C@@H]1CN([C@@H](C)CO)C(=O)c2cc(-c3cncnc3)cnc2O[C@@H]1CN(C)Cc1ccncc1	15% (inactive)
Cc1ccc(S(=O)(=O)Nc2ccc3c(c2)C(=O)N([C@H](C)CO)C[C@@H](C)[C@H](CN(C)S(=O)(=O)c2ccc(C)cc2)OCCCC[C@@H](C)O3)cc1	1.84% (inactive)
CCOC(=O)C1CCN(Cc2c(C(=O)N3CCOCC3)nc3c(C)cccn23)CC1	115% (active)
Cc1c(C)n2c(SCC(=O)N3CCCC3)nnc2[nH]c1=O	13.9% (inactive)

Structure (SMILES)	CPE inhibition
COc1cccc(S(=O)(=O)N2C[C@@H](O)COC[C@H]3O[C@H](CC(=O)N4CCCCC4)CC[C@@H]32)c1	-9.51% (inactive)
CC(=O)N1[C@H](CO)[C@@H](c2ccc(-c3ccccc3)cc2)[C@H]1CNC(=O)C1CC1	-7.62% (inactive)
O=C(C1CCCC1)N1[C@@H](CO)[C@@H](c2ccccc2)C12CN(Cc1ccc(F)cc1)C2	-1.84% (inactive)
C[C@@H]1CN([C@@H](C)CO)C(=O)c2cccc(N(C)C)c2O[C@@H]1CN(C)S(C)(=O)=O	1.61% (inactive)
C[C@@H]1CN([C@H](C)CO)C(=O)c2cc(NC(=O)NC3CCCCC3)ccc2O[C@H]1CN(C)S(C)(=O)=O	2.68% (inactive)
O=C(Cc1ccccn1)N[C@@H]1CC[C@H](CCn2cc(-c3ccc(F)cc3)nn2)O[C@@H]1CO	-1.64% (inactive)
C/C=C/c1ccc2c(c1)O[C@H](CN(C)C(=O)c1ccc3c(c1)OCO3)[C@@H](C)CN([C@H](C)CO)S2(=O)=O	19.1% (inactive)
O=C([C@@H]1[C@@H](CO)[C@@H]2Cn3c(ccc(C4=CCCCC4)c3=O)[C@H]1N2Cc1nccs1)N1CCCCC1	-3.86% (inactive)
COC(=O)C[C@@H]1C[C@H]2c3cc(NC(=O)CN(C)C)ccc3O[C@H]2[C@H](CO)O1	1.76% (inactive)
C[C@@H]1CCCCO[C@H](CN(C)S(=O)(=O)c2cccs2)[C@@H](C)CN([C@@H](C)CO)C(=O)c2cc(NC(=O)Nc3ccc4c(c3)OCO4)ccc2O1	2.44% (inactive)
COc1ccc(S(=O)(=O)N(C)C[C@@H]2Oc3c(NS(=O)(=O)c4ccccc4)cccc3C(=O)N([C@@H](C)CO)C[C@@H]2C)cc1	-6.28% (inactive)
CCC(=O)N1C[C@@H](O)COC[C@H]2O[C@H](CC(=O)NCC3CCCCC3)CC[C@@H]21	-3.58% (inactive)
CN(C)C(=O)C[C@@H]1C[C@@H]2c3cc(NC(=O)NC4CCCCC4)ccc3O[C@@H]2[C@H](CO)O1	-9.26% (inactive)
Cc1noc(C)c1S(=O)(=O)Nc1ccc2c(c1)C(=O)N([C@@H](C)CO)C[C@H](C)[C@H](CN(C)C(=O)Nc1ccc(C(F)(F)F)cc1)O2	-2.38% (inactive)
CCNC(=O)[C@H]1[C@H](CO)[C@H]2Cn3c(cccc3=O)[C@@H]1N2Cc1cc(F)ccc1F	-7.97% (inactive)
C/C=C/c1ccc([C@@H]2[C@@H](CO)N(C(=O)c3ccccc3)C23CN(C(C)=O)C3)cc1	70.8% (active)
COc1ccc2c3c(n(C)c2c1)[C@@H](CO)N(CC1CC1)CC31CN(C(=O)Nc2c(C)noc2C)C1	7.58% (inactive)
COc1ccc(OC)c(/C(C)=N\NC(=O)c2cc3cc(Cl)ccc3n2C)c1	69.2% (active)
O=C(Nc1ccccc1F)N[C@@H]1C=C[C@H](CC(=O)N2CCCCC2)O[C@@H]1CO	-0.192% (inactive)
CC(C)[C@@H](C)/C=C/[C@@H](C)[C@H]1CC[C@@H]2[C@]1(C)CCC1[C@]23C=C[C@]2(C[C@@H](O)CC[C@]12C)N(c1ccc([N+](=O)[O-])cn1)O3 (stereo partly specified)	-2.89% (inactive)
